# Laboratory results published in PubChem BioAssay (NCATS).
# Values joined by “and” are separate entries in the source; they are usually repeats but may differ in a detail not shown here. Equal entries are not always repeated. Records with an inconclusive call do not appear. Some compounds were tested as several samples or in several runs, with calls that do not always agree. Values without a mark were called inactive. Active and inactive are the calls of the source. Calls come from the whole dose curve; as a rule, active = well fitted inhibition curve with a large enough effect; inconclusive = small, poorly fitted or top-dose-only effect; inactive = flat fitted curve, though single readings scatter.
# Tested on: HEK293
# Experiment: Cytotoxic Profiling of Annotated Libraries Using Quantitative High-Throughput Screening (AID 1296008); note: nearly all actives have a fitted effect of over 60% in size
# Conditions: Five cell lines viability, CellTiter-Glo ATP luminescence, 48-72 h; max response: stronger effect = lower value
# Excerpt: Cell-based phenotypic screening is a commonly used approach to discover biological pathways, novel drug targets, chemical probes and high-quality hit-to-lead molecules. Many hits identified from high-throughput screening campaign are ruled out through a series of follow-up potency, selectivity/specificity, and cytotoxicity assays. Prioritization of molecules with little or no cytotoxicity for a more in-depth downstream evaluation influence the future direction of projects, so cytotoxicity profiling of the screening libraries at early stage is essential for increasing the likelihood of candidate success. […] For the annotated library, we also examined the primary targets and mechanistic pathways regularly associated with cell death. To our knowledge, this is the first study to use high-throughput screening to profile large libraries for cytotoxicity assessment in both normal and cancer cell lines. In summary, the results generated here constitutes a valuable resource for the scientific community and provides insight on identifying cytotoxic compounds with particular mechanisms of action, and prioritizing compounds with suitable cytotoxicity profile for further evaluation.
# A pintool (Kalypsys) was used to transfer 23 nL of compound solution to the 1536-well assay plates. After 48 or 72 hr incubation at 37 degree Celsius, 5% CO2 and 95% humidity, 2.5 uL of CellTiter-Glo (Promega) was dispensed into each well using a dispenser (Aspect Automation, St. Paul, MN) with solenoid valves (Lee Valves, Westbrook CT). Plates were left at room temperature for 10 min before imaging the ATP-coupled luminescence using a ViewLux microplate imager (PerkinElmer, Waltham, MA).
# % is set by controls: 0 for no effect and ±100 for the full control effect; potency is the fitted concentration of half-maximal effect.
Structure (SMILES),Potency,outcome,max response
CC[C@@]1(O)C(=O)OCc2c1cc1n(c2=O)Cc2cc3cc(O)ccc3nc2-1,73.1 nM (active) and 148 nM (active),,
c1nc2nc(Nc3ccc(N4CCOCC4)cc3)nc(NC3CCCCC3)c2[nH]1,935 nM (active) and 252 nM (active),,
CCCCOc1c(C(=O)c2c(F)cc(C)cc2F)cnc2n[nH]cc12,14.8 µM (active) and 2.59 µM (active),,
CC(=O)Nc1sc2c(c1-c1nc3ccccc3s1)CNC2,11.8 µM (active),,
O=C(C=Cc1cccc(S(=O)(=O)Nc2ccccc2)c1)NO,19.1 µM (active),,
COc1cc2c(Oc3ccc(NC(=O)C4(C(=O)Nc5ccc(F)cc5)CC4)cc3F)ccnc2cc1OCCCN1CCOCC1,8.33 µM (active) and 18.4 µM (active),,
C1=CCOCc2cc(ccc2OCCN2CCCC2)Nc2nccc(n2)-c2cccc(c2)OCC1,3.32 µM (active),,
CN(C)CC=CC(=O)Nc1cc2c(Nc3ccc(F)c(Cl)c3)ncnc2cc1O[C@H]1CCOC1,1.32 µM (active),,
COC(=O)C1=C(C)NC(C)=C(C(=O)OCCN2CCN(C(c3ccccc3)c3ccccc3)CC2)C1c1cccc([N+](=O)[O-])c1 (stereo not given),11.9 µM (active),,
Nc1ccccc1NC(=O)c1ccc(CNC(=O)OCc2cccnc2)cc1,7.43 µM (active) and 6.51 µM (active),,
CC(C)c1cc(C(=O)N2Cc3ccc(CN4CCN(C)CC4)cc3C2)c(O)cc1O,105 nM (active) and 58 nM (active),,
CCCNC(=O)Nc1ccc(Oc2ncnc3cc(OC)c(OC)cc23)cc1Cl,,inactive,-15.3%
O=C(c1cncc(Br)c1)N1CCC(N2CCCC2)CC1,,,2.69% and -9.71%
CN1CCC(CNc2ccc3ncc(-c4cccc(OC(F)(F)F)c4)n3n2)CC1,23.5 µM (active),,
CC(C)c1cnn2c(NCc3ccccc3)cc(N[C@@H](CO)[C@H](O)CO)nc12,332 nM (active) and 1.03 µM (active),,
CCc1cc2c(cc1N1CCC(N3CCOCC3)CC1)C(C)(C)c1[nH]c3cc(C#N)ccc3c1C2=O,3.17 µM (active),,-78.7%
COc1ccc(C(=O)CC2(O)C(=O)Nc3c(Cl)ccc(Cl)c32)cc1 (stereo not given),2.64 µM (active),,
C=CC(=O)Nc1cc2c(Nc3ccc(F)c(Cl)c3)ncnc2cc1C#CC(C)(C)N1CCN(C)CC1,2.96 µM (active),,

Structure (SMILES),Potency,outcome,max response
C[C@]1(CO)CN(c2cc(C(=O)Nc3ccc4c(c3)-c3c(c(C(N)=O)nn3-c3ccc(F)cc3)CC4)c(Cl)cn2)C[C@@]1(C)CO,4.69 µM (active) and 9.2 µM (active),,
CS(=O)(=O)N1CCN(Cc2cc3nc(-c4cccc5[nH]ncc45)nc(N4CCOCC4)c3s2)CC1,372 nM (active) and 1.84 µM (active),,
CNC(=O)c1cc(Oc2ccc(NC(=O)Nc3cc(C(C)(C)C)nn3-c3ccc4ncccc4c3)c(F)c2)ccn1,23.5 µM (active),,
Cc1nc2cnc3ccc(C#Cc4cccnc4)cc3c2n1-c1ccc(C(C)(C)C#N)cc1,0.0743 µM (active),,
O=C(O)[C@H](Cc1c[nH]c2ccccc12)N1C(=O)c2ccccc2C1=O,,inactive,
O=C(O)C1(Cc2cccc(Nc3nccs3)n2)CCC(Oc2cccc(Cl)c2F)CC1 (stereo not given),2.64 µM (active) and 1.3 µM (active),,
O=c1[nH]nc(Sc2ncc([N+](=O)[O-])s2)n1-c1ccc2c(c1)OCCO2,9.35 µM (active),,
CC(C)(O)c1cc2nc(-c3cnc(N)nc3)nc(N3CCOCC3)c2s1,372 nM (active) and 1.3 µM (active),,
CNC(=O)c1ccccc1Nc1nc(Nc2ccc(N3CCOCC3)cc2OC)ncc1Cl,3.32 µM (active),,
Cc1cn2cc(C(=O)N(C)CCO)cc(N[C@@H]3CCOc4cccc(C)c43)c2n1,,,-7.53% and -5.18%
COc1cc2c(Nc3ccc(NC(=O)c4ccccc4)cc3)ncnc2cc1OCCCN1CCOCC1,23.1 µM (active),,-7.34%
CC(C)(C)c1cc(NC(=O)Nc2ccc(-c3cn4c(n3)sc3cc(OCCN5CCOCC5)ccc34)cc2)no1,1.18 µM (active) and 5.8 µM (active),,
O=C(C=Cc1cccnc1)NCCCCC1CCN(C(=O)c2ccccc2)CC1,0.0074 µM (active),,
CCn1cc(-c2ccnc3[nH]c(-c4cccc(CN(C)C)c4)cc23)c(-c2ccc(NC(=O)N(C)C)cc2)n1,11.8 µM (active),,
Cc1ccc(CN2CCNCC2)cc1NC(=O)CNc1ccc(F)c(F)c1,,inactive,-5.99%
CC1COC2(CCN(c3nc(=O)c4cc(C(F)(F)F)cc([N+](=O)[O-])c4s3)CC2)O1 (stereo not given),,inactive,2.26%
O=C(Nc1cc(C(F)(F)F)cc(C(F)(F)F)c1)c1cc(Cl)ccc1O,590 nM (active) and 1.16 µM (active),,
